Bioassay records: PubChem, National Center for Advancing Translational Sciences (NCATS)
This is a sample that favours compounds with a hit; in the whole collection about 12% have one here.
Shiga toxin inh = A qHTS for Small Molecule Inhibitors of Shiga Toxin; inhibition, % at 38.7 µM; AID 2315, 2010; actives 9.2% (n = 290,000); Vero cells, Shiga toxin protein synthesis inhibition reporter; in the data active = inhibition mostly above about 28%, no sharp cut-off; inactive = mostly below about 43%; also: 0% is about no effect
Sm TGR inh = qHTS Assay for the Inhibitors of Schistosoma Mansoni Peroxiredoxins | actives 3% (n = 360,000) | purified TGR, DTNB reduction, TNB absorbance 405 nm | AID 485364, 2010 | Schistosoma mansoni thioredoxin glutathione reductase (TGR), Q962Y6 | Potency, µM (series often up to 114 µM), for the others: at the highest dose activity change, negative = inhibition, usual class: inhibitors; active = well fitted inhibition curve with a large enough effect; inconclusive = small, poorly fitted or top-dose-only effect; inactive = no such curve, though single readings can be large or run the other way; also: potency is read from the fitted curve at half-maximal effect; % is scaled to controls: 0 for no effect and ±100 for the full control effect; nearly all actives have a fitted effect of over 60% in size
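Kinetic colorimetric format: TGR-catalysed, NADPH-driven DTNB reduction monitored via TNB absorbance. Enzyme dispensed at 20 nM; compound exposure 15 min at room temperature before reaction start.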
CHX counter = Cycloheximide Counterscreen for Small Molecule Inhibitors of Shiga Toxin; cell reporter, cycloheximide protein synthesis inhibition counterscreen; actives 12% (n = 300,000); AID 2314, 2010; max response, %; in the data active = max response mostly above about 13%, no sharp cut-off; inactive = mostly below about 14%; also: read at 38.3 µM for the half of the compounds with a filed dose; 0% is about no effect
FMDV antiviral = High Throughput Screening for Foot and Mouth Disease Virus Antivirals; FMDV antiviral cell-based qHTS; Potency, µM (series often up to 57.9 µM), for the others: at the highest dose activity change, negative = inhibition, usual class: inhibitors; actives 1.2% (n = 410,000); calls by dose curve; tested in HEK293T cells; also: read-out not given here; potency is read from the fitted curve at half-maximal effect; % is scaled to controls: 0 for no effect and ±100 for the full control effect; nearly all actives have a fitted effect of over 45% in size
The depositor's hits bear a star; u = inconclusive; x = no result given; + = active, no number; [ ] = another dose, or the depositor's remark.

SMILES | Shiga toxin inh | Sm TGR inh | CHX counter | FMDV antiviral
CCCCCC(=O)NC(=S)Nc1ccc(N2CCCCC2)c(Cl)c1 | -25 | -33% | -6 | -7%
Cc1ccc(C(=O)NNC(=O)/C=C\C(=O)O)cc1 | 70* | u | 42* | -3%
Cc1ccc(NC(=O)Cn2c(=O)c(C)nc3ccccc32)cc1 | -9 | 7% | 1 | -7%
COc1ccccc1NC(=O)C(Cc1ccccc1)NS(=O)(=O)c1cccc2nsnc12 (configuration not stated) | x | -11% | x | 26%
COc1ccc(N2CCN(CCCNC(=O)c3ccc4nc(Cc5ccccc5)oc4c3)CC2)cc1 | x | 1% | x | 25µM*
O=C(c1ccc(CS(=O)(=O)c2ccccc2)o1)N1CCN(c2ncccn2)CC1 | -2 | 28µM* | 1 | -25%
O=C(NCc1cccs1)c1ccc2c(=O)n3nc(Nc4ccccc4)sc3nc2c1 | x | -1% | x | -20%
Nc1ccc2nc(SCC(=O)N3CCOCC3)sc2c1 | 71* | 14% | 31* | 24%
CC(C)(C)c1ccc(NC(=O)c2ccc(=O)[nH]n2)cc1 | 111* | 6% | 54* | -3%
CC(=O)N1N=C(c2ccccc2)OC1c1ccc([N+](=O)[O-])s1 (configuration not stated) | 8 | 32µM* | 11 | -20%
CCN(C(=O)c1cccs1)c1nnc(-c2ccncc2)s1 | + | -2% | 16* | 11%
COc1ccc(NC(=O)CC2C(=O)N(c3ccc(F)cc3)C(=S)N2NC(=O)c2ccc(Cl)cc2)cc1 (configuration not stated) | 12 | -3% | 10 | -13%
Cn1nnnc1SCc1nc2ccccc2s1 | 94* | -27% | 38* | 27%
CC(=O)N1N=C(c2cccnc2)OC1c1ccccc1Cl (configuration not stated) | -6 | -6% | -2 | -13%
Cc1ccc2c(C)c(C(=O)N(C)C(C)c3ccncn3)oc2c1C (configuration not stated) | 54* | -21% | 13* | 34%
C=C1C(=O)C=C[C@]2(C)C[C@@H]3OC(=O)[C@](C)(O)[C@H]3C[C@@H]12 | 63* | -33% | 35* | 28µM*
O=C(COc1cccc2c1CCN(Cc1ccc(Br)cc1)C2=O)NCc1ccco1 | 65 | -28% | 29* | u
Cc1ccc2[nH]c3c(=O)n(CCN4CCOCC4)cnc3c2c1 | 61* | -9% | 39* | 46%
COc1ccc(NC2c3ccccc3C(=O)N2c2ccccn2)cc1 (configuration not stated) | 45* | -6% | 20* | -27%
CCCN(CCC)S(=O)(=O)c1ccc2c(c1)N(CC(=O)NCc1ccc(F)cc1Cl)C(=O)CS2 | x | 0% | x | -13%
CCC(C(=O)Nc1cc(Cl)ccc1OC)n1nc(-c2ccccc2)ccc1=O (configuration not stated) | x | -3% | x | -19%
CC(C)c1ccc(NC(=O)c2cc(S(=O)(=O)N(C)C3CCCCC3)ccc2F)cc1 | x | 10% | x | u
CCN1CCN(C(=O)/C=C/c2cccc(Cl)c2)CC1 | 23 | 6% | 15* | 7%
COc1ccc(CC(=O)NCC(c2ccc(N(C)C)cc2)N2CCOCC2)cc1OC (configuration not stated) | x | -15% | x | -17%
COc1cccc(CNC(=O)CSc2c3c(nc4ccc(Cl)cc24)CCCC3)c1OC | x | -1% | x | u
SMILES | Shiga toxin inh | Sm TGR inh | CHX counter | FMDV antiviral
Cc1ccc2c(Cl)cc(Cl)c(OCC(=O)NCc3ccco3)c2n1 | 8 | u | 6 | x
Fc1cccc(NCc2cccn2-c2nnc(N3CCOCC3)s2)c1 | x | -2% | x | -17%
CC(C)c1ccc(NC(=O)CN2C(=O)C3(SCC(=O)N3c3ccc(F)cc3)c3ccccc32)cc1 (configuration not stated) | x | 13% | x | -10%
COc1cc(/C=N/Nc2ccc(C(=O)O)cc2)ccc1O | -8 | u | 5 | u
Cc1ccccc1C(=O)Nc1nnc(S(=O)(=O)N2CCc3ccccc32)s1 | x | 2% | x | -18%
CCc1nn(CC(=O)Nc2ccc(C)c(F)c2)c(=O)c2cc3cc(C)ccc3n12 | x | -5% | x | 29%
O=C(NCc1ccccc1)NC(=O)c1ccccc1F | 33* | 5% | 28* | 0%
CCN(CC)C1CCN(C(=O)c2ccc3nc(Cc4ccc(OC)cc4)oc3c2)C1 (configuration not stated) | -6 | 0% | -3 | -1%
COc1ccc(Cl)cc1NC(=O)c1noc(C)c1[N+](=O)[O-] | 7 | -18% | 2 | -3%
O=C(c1cccc(-c2nnc(-c3ccccc3)o2)c1)N1CCCCCC1 | 102* | 17% | 37* | 7%
COc1ccc(CCN(C)CC(=O)Nc2c(C)cc(C)cc2C)cc1OC | -15 | 100µM* | -2 | -15%
O=C(C1CCCN(S(=O)(=O)Cc2ccccc2)C1)N1CCC(Cc2ccccc2)CC1 (configuration not stated) | -12 | -18% | -6 | 40µM*
COc1ccc(-c2nc3c4ccccc4ccn3c2CN2CCOCC2)cc1OC | 74* | 5% | 32* | 23%
Cc1ccc(OCc2nnc(N)s2)cc1 | 27* | 4% | 28* | 34%
CCOc1cc(CNc2ccc3c(c2)OCCO3)cc(Br)c1OCC | 67* | -11% | 28* | 32µM*
Cc1c(C#N)c(N)c(C(=O)c2ccccc2)n1Cc1ccccc1 | -21 | 14% | -1 | -16%
O=C(Nc1ccc(Cl)c(S(=O)(=O)N2CCOCC2)c1)c1ccc2c(c1)OCCO2 | 47* | -10% | 24* | -23%
CCCSc1nsc(NC(=O)c2cccnc2OCC)n1 | 22 | 0% | 11 | 12%
CCN(C(=O)c1cc2c(=O)n(CC)c3ccccc3c2s1)c1cccc(C(F)(F)F)c1 | x | 0% | x | u
Cc1cccc(OCC(=O)Nc2cc(C)ccc2O)c1 | 30* | 12% | 21* | -2%
O=C(C1=C(O)C(=O)N(CCCN2CCOCC2)C1c1ccccn1)c1cc2ccccc2o1 (configuration not stated) | 10 | -32% | -4 | -8%
O=C1O/C(=C\c2ccccc2)c2ccccc21 | 45* | 5% | 31* | 57%
Cc1[nH]nc2c1C(c1ccccc1F)CC(=O)N2 (configuration not stated) | -11 | 0% | 13* | 5%
Cc1nnc(SCc2nnc(-c3cccs3)o2)s1 | 35 | 7% | 37* | 45%
COc1ccc(N(C(=O)Cn2nnc3ccccc32)C(C(=O)NCc2ccco2)c2ccc(C)o2)cc1 (configuration not stated) | 29 | u | 30* | 4%
N#C/C(=C\c1c(Cl)cccc1Cl)c1nc2ccccc2[nH]1 | 36 | -5% | 14* | -18%
O=C(O)c1cccc(S(=O)(=O)NCCc2ccccc2)c1 | -11 | 26% | -2 | 2%
COc1ccc(NC(=O)Nc2nnc(C)s2)cc1 | x | 11% | x | 31%
CCOC(=O)c1ccccc1NS(=O)(=O)c1c(-c2ccc(C)cc2)csc1C(=O)OC | x | -16% | x | 0%
